The panel holds about 83,000 compounds, 20% with a hit somewhere; the sample as a whole holds those more often.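 Step 1: grow cells in 96-well plates. Step 2: add test compound at a single concentration. Step 3: incubate 48 h. Step 4: record percent growth.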 Unmarked numbers belong to inactive results. Activity calls are given as the source filed them. How the source made its calls: active means growth percent below 10; inactive means the rest.
What was measured:
Assay in all cases: NCI-60 one-dose screen, 48 h (100 = growth as untreated, 0 = no growth, -100 = all killed)
Details in all cases: 10 µM unless noted
[1] = test system: NCI-H226 lung
[2] = test system: NCI-H322M lung
[3] = test system: HOP-62 NSCLC
[4] = test system: NCI-H460 lung
[5] = test system: HOP-92 NSCLC
[6] = test system: NCI-H522 lung
[7] = test system: A549/ATCC NSCLC
[8] = test system: 786-0 renal
[9] = test system: COLO 205 colon

Row | SMILES | growth [1] | growth [2] | growth [3] | growth [4] | growth [5] | growth [6] | growth [7] | growth [8] | growth [9]
1 | CC(=O)Nc1ccc(S(=O)(=O)NC(CCC(=O)Nc2ccc(Cl)cc2)C(=O)O)cc1 (configuration not stated) | 96.8% | 96.9% | 92.2% | 105% | 113% | 97.1% | 93.8% | 107% | 97.8%
2 | O=c1[nH]c(CN2CCN(c3ccccc3F)CC2)nc2sc3c(c12)CCC3 | 102% | 98.9% | 92.4% | 123% |  | 98.7% | 110% | 95.8% | 91.9%
3 | CCCCCC/C=C\CCCCCCCCOc1ccc(CCOP(=O)(O)OCC[N+](C)(C)C)cc1 | 102% | 105% | 72.8% | 26.9% | 60.7% | 59% | 79% | 89.6% | 86.4%
4 | COc1cc(-c2csc(NC(=O)c3cc(C(F)(F)F)cc(C(F)(F)F)c3)n2)cc(OC)c1OC | 23.6% | 32.7% | 46.4% | 13.8% | -10.6% (active) | 3.92% (active) | 26.3% | 41.6% | 37.7%
5 | Cc1sc2nc(CSc3nnc(-c4ccco4)o3)[nH]c(=O)c2c1C | 102% | 131% | 115% | 108% | 106% | 104% | 101% | 111% | 109%
6 | O=C(O)c1cccc([N+](=O)[O-])c1/C=C/c1ccccc1 | 96.9% | 90.5% | 92.6% | 103% | 112% | 116% | 104% | 98.1% | 98.9%
7 | O=C(CCl)NCCNc1nccc(Nc2ccc(S(=O)(=O)Nc3ccccn3)cc2)n1 | 48% | 56.5% | 26% | 2.9% (active) |  | -63.9% (active) | 56.8% | -34.5% (active) | 61.1%
8 | O=C(O)c1ccc(-n2c(=O)c3ccccc3c3ccccc3c2=O)cc1 | 99.8% | 108% | 102% | 115% | 110% | 94.9% | 106% | 109% | 105%
9 | COC12CC(=O)C(C(C)=O)=C(O)C1(C)c1c(O)c(C)c(O)c(C(C)=O)c1O2 (configuration not stated) | 81.2% | 71.4% | 86% | 55.1% | 46% | 70.1% | 64.8% | 60.8% | 99.8%
10 | O=C(Nc1ccccc1)OCC1OCOC(COC(=O)Nc2ccccc2)C1OC(=O)Nc1ccccc1 (configuration not stated) | 84% | 49.4% | 64.8% | 6.23% (active) | 94.9% | 38.2% | 47.9% | 49.3% | 91.6%
11 | COc1ccc(/C=N/NC(=O)Cn2c(Cc3cccc4ccccc34)nc3ccccc32)cc1 | 92.7% | 84.5% | 89.3% | 106% |  | 77.7% | 95% | 102% | 106%
12 | Cc1c(C(=O)NCc2ccccc2)[n+](=O)c2cc(F)ccc2n1[O-] | 103% | 117% | 94.8% | 109% | 64.3% | 90.9% | 109% | 101% | 123%
13 | CC(C)CCC[C@@H](C)[C@H]1CC[C@H]2[C@@H]3CC[C@H]4C/C(=N/O)CC[C@]4(C)[C@H]3CC[C@]12C | 92.1% | 103% | 92.8% | 106% | 101% | 104% | 73.1% | 102% | 108%
14 | Cn1c(=O)c2c(nc3n2CCN(CCc2ccc(OCCN4CCOCC4)cc2)C3)n(C)c1=O | 100% | 100% | 106% | 107% | 96.6% | 94.2% | 99.4% | 99.6% | 115%
15 | Cc1c(C2=NNC(c3ccc4c(c3)OCO4)C2)[n+]([O-])c2ccccc2[n+]1[O-] (configuration not stated) | 102% | 161% | 92.1% | 111% | 83.6% | 95.9% | 109% | 106% | 101%
16 | Nc1nn2cc(-c3ccc(Cl)s3)nc2c2ccccc12 | 94.8% | 96.7% | 76.4% | 86.8% | 67% | 78.5% | 83.9% | 104% | 95.2%
17 | Clc1ccc(/C=C/c2nc(N3CCOCC3)c3nc(Cl)c(Cl)cc3n2)cc1 | 106% | 111% | 110% | 105% | 94.1% | 95.5% | 107% | 92.2% | 102%
18 | CCOC(=O)C1=C(C)NC(=O)NC1c1ccc(OCC(=O)N/N=C/c2ccc(Cl)cc2)cc1 (configuration not stated) | 95.8% | 87.5% | 89.9% | 101% | 90.1% | 81.2% | 77% | 97.6% | 105%
19 | COc1ccc(/C=C/c2nc(N3CCOCC3)c3cc(F)c(F)cc3n2)cc1OC | 33.2% | 70.2% | 86.8% | 36.4% | 33.7% | 26% | 30.9% | 45.4% | 
